A selection: hits, their analogues and other compounds. The true share with any hit is near 8.7%.
BAZ2B block: BAZ2B (human) inhibition; Q9UIF8; AlphaScreen BAZ2B-H3K14Ac peptide displacement; Potency, µM (doses to about 114 µM), inactives show top-dose activity change, negative = inhibition, most hits filed as inhibitors; hit rate 4.4% among 360,000; note: % is set by controls: 0 for no effect and ±100 for the full control effect; nearly all actives have a fitted effect of over 60% in size
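In this displacement format the biotinylated H3(5-23) peptide acetylated at Lys14 serves as ligand at 50 nM, with BAZ2B at 50 nM in PBS pH 7.4 containing 0.01% Tween-20. Donor and acceptor beads are 10 ug/mL final.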
HP1b chromo inh: HP1-beta chromodomain-methylated histone interaction inhibition; P83916; AlphaScreen HP1-beta / biotin-H3K9me3 peptide binding; Potency, µM (highest dose often 114 µM), without a hit: top-dose activity change, negative = inhibition, hits mostly inhibitors; hit rate 0.56% among 390,000; AID 540317; note: nearly all actives have a fitted effect of over 70% in size
Target sequence (P83916 whole entry, looked up): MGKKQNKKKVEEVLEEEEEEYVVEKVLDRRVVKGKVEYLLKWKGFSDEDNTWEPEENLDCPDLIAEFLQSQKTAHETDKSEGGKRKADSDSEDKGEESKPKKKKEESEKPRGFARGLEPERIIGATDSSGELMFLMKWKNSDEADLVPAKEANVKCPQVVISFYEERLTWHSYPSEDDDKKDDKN
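Compound inhibition of the preformed complex between 50 nM HP1-beta and 50 nM biotinylated H3K9me3 peptide was read by AlphaScreen. Buffer was PBS pH 7.4 with 0.01% Tween-20. Incubations ran 30 min at room temperature, with 10 ug/mL donor/acceptor beads.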
Sfp inh: inhibitors of Bacillus subtilis Sfp phosphopantetheinyl transferase; hit rate 3.5% among 310,000; Q9F4F7; AID 1490; Potency, µM, without a hit: largest response in the series, negative = inhibition, most hits filed as inhibitors; Biochemical Sfp PPTase activity, qHTS;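 note: the enzyme is Sfp with the accession as filed and its product quenches rhodamine fluorescence; 0% = enzyme reaction without inhibitor and -100% = no enzyme wells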
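Buffer: 50 mM Hepes-Na pH 7.6, 10 mM MgCl2, 0.01% Nonidet P-40, 0.01% BSA. Enzyme 15 nM, pre-exposed to compound 15 min; substrates then added and fluorescence change tracked over 30 min.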
JMJD2A Tudor: JMJD2A Tudor domain (human) inhibition; O75164; AlphaScreen JMJD2A-Tudor / H3K4me3 peptide binding; Potency, µM (top dose mostly 114 µM), inactives show top-dose activity change, negative = inhibition, usual class: inhibitors; hit rate 4.4% among 390,000; AID 504339; note: % is set by controls: 0 for no effect and ±100 for the full control effect; nearly all actives have a fitted effect of over 50% in size
G9a block: inhibitors of human histone lysine methyltransferase G9a. Q96KQ7. G9a H3K9 monomethylation, AlphaScreen, 2 h. Potency, µM (series often up to 102 µM), for the others: at the highest dose activity, negative = inhibition, hits mostly inhibitors. hit rate 8.8% among 350,000. AID 504332; note: % is set by controls: 0 for no effect and ±100 for the full control effect; nearly all actives have a fitted effect of over 75% in size
Target sequence (Q96KQ7 913-1193 limits assumed): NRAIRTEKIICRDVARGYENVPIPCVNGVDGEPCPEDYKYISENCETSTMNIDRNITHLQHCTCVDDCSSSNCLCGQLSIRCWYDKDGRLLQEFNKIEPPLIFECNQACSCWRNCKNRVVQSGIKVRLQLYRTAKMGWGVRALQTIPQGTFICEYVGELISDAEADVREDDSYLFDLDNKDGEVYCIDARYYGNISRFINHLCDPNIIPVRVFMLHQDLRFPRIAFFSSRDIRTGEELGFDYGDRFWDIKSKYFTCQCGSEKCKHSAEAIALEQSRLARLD
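Compounds were preincubated with 20 nM G9a for 15 min, after which biotinylated H3K9 peptide (500 nM) and SAM (20 uM) started a 2 h room-temperature reaction. Monomethylated product was quantified by antibody-based AlphaScreen chemiluminescence.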
ALOX12 inh: blocks human arachidonate 12S-lipoxygenase; purified 12hLO, xylenol orange hydroperoxide absorbance; Potency, µM (titrated, usually from 108 µM), for inactives: at the top dose activity change, negative = inhibition, most hits filed as inhibitors; hit rate 1.1% among 580,000; note: % is set by controls: 0 for no effect and ±100 for the full control effect
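Purified human 12hLO (150 nM final) in 25 mM Hepes, 0.01% Triton X-100, pH 7.0 was preincubated 15 min at room temperature with compound. Then 40 uM arachidonic acid was added, 30 min. Hydroperoxide was read by Fe-XO absorbance ratio 573/405 nm.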
* hit, by the source's call; ? = inconclusive; · = not tested or not shown; [ ] = another dose, or the depositor's remark. Calls come from the whole dose curve; as a rule, active = well fitted curve in the direction sought with a large enough effect; inconclusive = small, poorly fitted or top-dose-only effect, or another doubt; inactive = no such curve, though single readings can be large; an effect the other way counts as inactive or inconclusive. Potency is the fitted concentration of half-maximal effect.

SMILES	BAZ2B block	HP1b chromo inh	Sfp inh	JMJD2A Tudor	G9a block	ALOX12 inh
O=C(NC(=S)Nc1ccccc1N1CCOCC1)c1ccccc1F	-36%	2%	-3%	-27%	?	?
CCN(c1ccc(NC(=O)COC(=O)c2ccc3ccccc3n2)cc1)C(C)C	35µM*	22µM*	3%	25µM*	?	5µM*
CC1CCCN(C(=O)c2ccccc2NS(=O)(=O)c2cccc(C(F)(F)F)c2)C1 (stereo unspecified)	·	·	·	·	·	24%
O=C1NC(=Nc2ccc3ccccc3c2)S/C1=C/c1ccco1	20µM*	9%	71µM*	?	50µM*	32µM*
O=C(C1CCOCC1)N1CCC(Oc2cnc3c(ccn3-c3cncnc3)c2)CC1	·	·	·	·	·	-27%[176 µM]
Nc1cc2c(cc1C(=O)c1ccccc1F)OCCO2	?	-2%	12%	-35%	?	-9%
Cn1cnnc1SCC(=O)N1N=C(c2ccc(Cl)cc2)CC1c1ccco1 (stereo unspecified)	?	18%	50µM*	-22%	?	-3%
Cc1cc(C)c(NC(=O)CSCc2c(C)noc2C)c(Cl)c1	4%	19%	·	-14%	40µM*	-9%
c1ccc(-c2cn(C[C@H]3CC[C@H](Cn4cc(-c5ccccn5)nn4)O3)nn2)nc1	0.79µM*	-2%	-14%	0.89µM*	·	-9%
Oc1ccccc1N=N/C(=N/Nc1ccccc1O)c1ccccc1	?	-2%	·	-35%	7%[2.33 µM]	?
COc1ccc(S(=O)(=O)NC(CC(=O)O)c2ccco2)cc1 (stereo unspecified)	3%	32%	11%	-4%	1%	3%
Fc1ccc(-c2cc(CC3(NCc4ccccc4F)COC3)no2)cc1	·	·	·	·	·	13%[176 µM]
COc1cccc(-c2nc(S(=O)(=O)c3ccccc3)c(N3CCCCC3)o2)c1	-39%	?	·	-29%	?	-16%
COc1ccc(-n2c(=S)[nH]c3ccccc32)cc1	?	3%	45µM*	40µM*	3.5µM*	28µM*
CC(C)(C)c1ccc(-c2nc(C#N)c(N3CCCCC3)o2)cc1	·	·	·	·	·	0%
COc1ccccc1CNC(=O)Cn1ccc2c(Cl)cccc21	·	·	·	·	·	13%
COc1ccc(N2CCN(C(=O)CCCSc3nc4ccccc4[nH]3)CC2)cc1	-26%	12%	2%	-17%	45µM*	?
CCOC(=O)C1=C(C)NC(C)=C(C(=O)OCC)C1c1cc2ccc(C)cc2[nH]c1=O	?	-5%	-13%	-18%[57.1 µM]	50µM*	?
CC(C)(C)CC(=O)NCC(=O)O	·	·	·	·	·	-8%
O=C(CCc1cccnc1)Nc1cnc2ccccc2c1	·	·	·	·	·	-20%
N#Cc1cc2c(nc1SCCOc1ccccc1)CCCCC2	·	·	·	·	·	-19%
COCCOC(=O)/C(=C/c1ccc(OC(=O)c2ccccc2)cc1)C(C)=O	-2%	36%	?	-6%	50µM*	·
COc1ccc2cc1Oc1ccc(cc1)CC1c3c(cc4c(c3Oc3cc5c(cc3OC)CCN(C)C5C2)OCO4)CCN1C (stereo unspecified)	·	·	4%	·	-10%[2.33 µM]	·
CCN(CC)S(=O)(=O)c1ccc(NC2c3ccccc3C(=O)N2c2ccc(C)cn2)cc1 (stereo unspecified)	5%	28%	8%	-13%	40µM*	-2%[57.4 µM]
O=Nc1ccc(NO)c2ccccc12	·	·	·	·	·	-24%
CCCN1C(=O)/C(=C\C=C2/C=CN(CC)c3ccccc32)SC1=S	?	?	7.1µM*	?	7.9µM*	?
CCN(CC)P(=O)(Nc1cccc(C(F)(F)F)c1)c1ccc(N(C)C)cc1NC(=O)c1ccco1 (stereo unspecified)	?	6%	16%	?	32µM*	-7%

Screening data from PubChem.
